# An excerpt weighted towards active compounds, which were near 0.49% of everything screened.
# IDH1 R132H inh = qHTS for Inhibitors of mutant isocitrate dehydrogenase 1 (IDH1): qHTS; AID 602179, 2012; IDH1-R132H enzyme, NADPH consumption, diaphorase/resazurin fluorescence; hit rate 0.093% among 390,000; Potency, µM (highest dose often 76.6 µM), usual class: inhibitors; note: nearly all actives have a fitted effect of over 65% in size
#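 IDH1-R132H (0.5 ug/mL dispensed) in pH 7.5 Tris buffer was preincubated 30 min with compound, then given a substrate mix of 0.016 mM NADPH and 2 mM alpha-KG for 80 min at room temperature; remaining NADPH was read by diaphorase/resazurin fluorescence.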
# Vif-APOBEC3G blk = qHTS for Inhibitors of Vif-A3G Interactions: qHTS; DNA dC->dU-editing enzyme APOBEC-3G (Homo sapiens), Q9HC16; HeLa A3G-eYFP + Vif (tagged APOBEC3G with the HIV-1 protein that degrades it), YFP fluorescence, overnight; Potency, µM (titrated, usually from 46.1 µM), hits mostly inhibitors; hit rate 0.076% among 410,000; AID 602310, 2012; note: nearly all actives have a fitted effect of over 60% in size
# Target sequence (Q9HC16 whole entry, looked up): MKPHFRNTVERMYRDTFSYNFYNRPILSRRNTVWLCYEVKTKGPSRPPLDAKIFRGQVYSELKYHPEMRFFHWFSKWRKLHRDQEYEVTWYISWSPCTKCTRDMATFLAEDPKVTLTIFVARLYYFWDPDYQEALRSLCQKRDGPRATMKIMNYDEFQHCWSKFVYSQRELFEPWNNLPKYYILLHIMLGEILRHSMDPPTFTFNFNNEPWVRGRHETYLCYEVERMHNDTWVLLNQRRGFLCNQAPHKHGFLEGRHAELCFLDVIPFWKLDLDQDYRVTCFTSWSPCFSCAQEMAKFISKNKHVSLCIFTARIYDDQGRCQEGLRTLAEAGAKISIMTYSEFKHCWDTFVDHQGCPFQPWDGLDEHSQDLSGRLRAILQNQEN
#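 HeLa cells stably expressing Vif and C-terminally eYFP-tagged A3G, seeded overnight at 37 deg C, then exposed to compound by pintool overnight at 37 deg C. Rise in yellow fluorescence (Ex 488/Em 500-530, Acumen) marks blocked Vif-driven A3G degradation.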
# Tb PGK inh = qHTS Assay to Find Inhibitors of Phosphoglycerate Kinase | Phosphoglycerate kinase, glycosomal (Trypanosoma brucei brucei), P07378 | Potency, µM (titrated, usually from 57.5 µM), actives largely listed as inhibitors | hit rate 0.043% among 380,000 | PGK/GAPDH coupled, Kinase-Glo luminescence, 60 min; note: nearly all actives have a fitted effect of over 60% in size
#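 Recombinant glycosomal PGK reaction used 1,3-bisphosphoglycerate generated in-well by GAPDH (100nM final) in 100mM TEA pH 7.6, 5mM MgCl2, 0.01% Tween-20. After 60 minutes at room temperature, ATP was read by Kinase-Glo Plus luminescence end-point.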
# Pin1 inhibitor = qHTS Assay to Find Inhibitors of Pin1. Peptidyl-prolyl cis-trans isomerase NIMA-interacting 1 (Homo sapiens), Q13526. Pin1 FP peptide displacement, HiFluor488, 10 min. Potency, µM (series often up to 115 µM), actives largely listed as inhibitors. hit rate 0.009% among 390,000. AID 504891, 2011; active = well fitted inhibition curve with a large enough effect in the polarisation, with a control signal flat, not every such curve was filed as active; inconclusive = small, poorly fitted or top-dose-only effect, or effect the other way, or a change in a side signal; inactive = no such curve, though single readings can be large or run the other way; the % refers to the polarisation
# Target sequence (Q13526 whole entry, looked up): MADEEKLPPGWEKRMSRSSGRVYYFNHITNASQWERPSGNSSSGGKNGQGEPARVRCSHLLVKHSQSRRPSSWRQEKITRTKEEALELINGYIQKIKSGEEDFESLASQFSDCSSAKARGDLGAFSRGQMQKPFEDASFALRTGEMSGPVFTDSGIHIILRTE
# LDHA inh = qHTS assay for inhibitors of human lactate dehydrogenase; L-lactate dehydrogenase A chain (Homo sapiens), P00338; purified LDHA, NADH/diaphorase-resazurin fluorescence; active compounds read low; activity change, % (values are at about 110 or 230 µM); hit rate 0.15% among 480,000; AID 1347041, 2019; in the data active = activity change below about -30%; inconclusive = mostly about -25% to -30%
#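 Resorufin fluorescence (ex540/em590), read at 0 and 20 min after diaphorase/resazurin addition, reports the NADH left after a 5 min room-temperature reaction of 2 nM human LDH5 with 0.06 mM NADH and 0.2 mM pyruvate.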
# Vif-A3F inh = qHTS for Inhibitors of Vif-A3F Interactions: qHTS; HeLa A3F-eYFP + Vif (tagged APOBEC3F with the HIV-1 protein that degrades it), YFP fluorescence increase; Potency, µM (highest dose often 46.1 µM); hit rate 0.2% among 390,000; AID 602313, 2012; note: nearly all actives have a fitted effect of over 65% in size
#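 HeLa cells stably expressing Vif plus C-terminally eYFP-tagged A3F were seeded, incubated overnight at 37 deg C, dosed with compound, incubated overnight again at 37 deg C. Yellow fluorescence (Ex 488/Em 500-530) reported blocked Vif-mediated A3F-eYFP degradation.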
# IDH1 autofl = qHTS for Inhibitors of mutant isocitrate dehydrogenase 1 (IDH1): Cherrypicks Autofluorescence Interference; inhibition of signal, % at 51.2 µM; shares compounds with IDH1 R132H inh; AID 623980, 2012; Resorufin detection reagent fluorescence interference, cell-free; 750 tested, under 10 active
# WT IDH1 inh = qHTS for Inhibitors of mutant isocitrate dehydrogenase 1 (IDH1): Cherrypicks in WT IDH1; shares compounds with IDH1 R132H inh; WT IDH1 enzyme, NADPH diaphorase/resazurin fluorescence; Potency, µM (highest dose often 115 µM), actives largely listed as inhibitors; hit rate 9% among 750; AID 623995, 2012; note: nearly all actives have a fitted effect of over 55% in size
# mIDH1 confirm = qHTS for Inhibitors of mutant isocitrate dehydrogenase 1 (IDH1): Confirmation of Cherrypicks; shares compounds with IDH1 R132H inh; IDH1 R132H enzyme, NADPH diaphorase/resazurin fluorescence; Potency, µM (series often up to 76.6 µM), usual class: inhibitors; hit rate 83% among 750; AID 624002, 2012; note: nearly all actives have a fitted effect of over 50% in size
# Numbers stand for hits; n = inactive; u = inconclusive; x = not tested or not shown; [ ] = another dose, or the depositor's remark. Unless noted, calls come from the whole dose curve; as a rule, active = well fitted curve in the direction sought with a large enough effect; inconclusive = small, poorly fitted or top-dose-only effect, or another doubt; inactive = no such curve, though single readings can be large; an effect the other way counts as inactive or inconclusive.
SMILES,IDH1 R132H inh,Vif-APOBEC3G blk,Tb PGK inh,Pin1 inhibitor,LDHA inh,Vif-A3F inh,IDH1 autofl,WT IDH1 inh,mIDH1 confirm
CCN(CC)C(=O)c1sc2c(c1C)c(=O)n(-c1ccc(OC)cc1OC)c(=O)n2Cc1cc(C)ccc1C,40µM,n,n,n,n,n,n,n,22µM
COc1ccccc1N(C(=O)c1snc(C(N)=O)c1N)C(C(=O)NC1CCCC1)c1ccco1 (configuration not stated),n,n,n,n,n,n,x,x,x
COc1ccc(/C=C/C(=O)NC(=S)Nc2ccc(S(=O)(=O)Nc3cc(OC)ncn3)cc2)cc1,u,n,n,n,n,n,n,40µM,5µM
COc1cccc(-c2nc3c(c(C)nn3-c3ccccc3)c3cc(OC)c(OC)cc23)c1,u,n,n,n,n,n,x,x,x
Cc1ccc2nc(-c3cccnc3)cc(C(=O)NCc3cccs3)c2c1,x,x,x,x,n,x,x,x,x
N#Cc1c(-c2ccc(Cl)cc2)cc(-c2ccccc2)nc1SCC(=O)O,n,n,n,n,n,n,x,x,x
CC(C)C[C@H](NC(=O)c1[nH]cnc1C(=O)N[C@@H](Cc1ccccc1)C(=O)OC(C)(C)C)C(=O)OC(C)(C)C,n,n,n,u,n,u,x,x,x
O=C(NC1CCCC1)C(c1ccncc1)N(C(=O)Cc1cccs1)c1ccccc1 (configuration not stated),u,n,n,n,n,n,n,n,u
O=C(Oc1ccc(-c2cnc3ccccc3n2)cc1)c1cc([N+](=O)[O-])ccc1Cl,n,n,n,n,n,n,x,x,x
CCC(C)c1ccc(NC(=O)N2CCN(Cc3ccc(Cl)s3)CC2)cc1 (configuration not stated),x,x,x,x,n,x,x,x,x
CCN(CC)C(=O)c1sc2c(c1C)c(=O)n(-c1ccc(C)c(C)c1)c(=O)n2Cc1cccc(Cl)c1,u,n,n,n,n,n,n,n,13µM
CCn1c(=O)c(C(=O)Nn2c(C)nc3ccccc3c2=O)c(O)c2ccccc21,n,n,n,n,u,n,x,x,x
CCN(CC)C(=O)c1sc2c(c1C)c(=O)n(CCc1ccccc1)c(=O)n2Cc1cc(C)ccc1C,10µM,n,n,n,n,n,n,n,8.9µM
O=C(CSc1nc2nc(-c3cccs3)cc(C(F)(F)F)c2c(=O)[nH]1)Nc1ccc(F)c(F)c1,u,n,n,u,n,n,n,u,45µM
Oc1nc(Nc2cccc(Cl)c2)sc1/C=C1\C=Nc2ccccc21,n,n,n,u,n,n,x,x,x
N#C/C(=C\c1ccccc1OCc1ccc(C(=O)O)cc1)C(=O)Nc1ccc(O)cc1,u,n,n,n,n,n,n,n,40µM
Cc1ccc(C(=O)N2CCc3ccccc32)o1,u,n,n,n,n,n,n,n,n
CCOc1ccc(/C=C(/C#N)c2nc3ccccc3[nH]2)cc1OC,x,x,x,x,n,x,x,x,x
CC(=O)c1ccc(NC(=O)c2sc3nc(N4CCOCC4)c4c(c3c2N)CCCC4)cc1,u,n,n,n,n,n,n,n,6.3µM
O=C(NCc1ccco1)C(c1cccs1)N(C(=O)Cc1cccs1)c1ccccc1 (configuration not stated),u,n,n,n,n,x,n,n,u
CC(=O)N1CCc2c(sc3c2c(=O)n(-c2cccc(Cl)c2C)c(=O)n3Cc2ccccc2C)C1,u,n,n,n,n,n,n,40µM,28µM
C=C1CC2C(CCC3(C)C2CCC3(O)C(C)=O)C2(C)CCC(=O)C=C12 (configuration not stated),22µM,u,n,n,n,n,n,35µM,11µM
O=C(O)CCN1C(=O)/C(=C2\C(=O)N(Cc3ccc(F)cc3)c3ccccc32)SC1=S,9.3µM,n,n,n,n,n,n,n,4µM
CCCc1c(C)nc2ccc(C)cc2c1SCC(=O)O,x,x,x,x,n,x,x,x,x
CN(C(=O)Cn1cc(C#N)c2ccccc21)C1CCCCC1,x,x,x,x,n,x,x,x,x
SMILES,IDH1 R132H inh,Vif-APOBEC3G blk,Tb PGK inh,Pin1 inhibitor,LDHA inh,Vif-A3F inh,IDH1 autofl,WT IDH1 inh,mIDH1 confirm
Cc1cccc(-c2nc(C#N)c(NCCCN(C)C)o2)c1,x,x,x,x,n,x,x,x,x
O=C(CSc1nc2ccccc2o1)N1CCN(CC(=O)N2CCCC2)CC1,x,x,x,x,n,x,x,x,x
Cc1cccc(NC(=O)COc2ccc(/C=C\c3[nH]c(=O)[nH]c(=O)c3[N+](=O)[O-])cc2)c1,52µM,n,u,u,u,n,n,u,32µM
CC(=O)c1cccc(NC(=O)COC(=O)Cc2cccc3ccccc23)c1,x,x,x,x,n,x,x,x,x
O=C(NC1CCCC1)C(c1ccsc1)N(C(=O)Cc1cccs1)c1ccccc1 (configuration not stated),u,n,n,n,n,n,n,n,2.8µM
O=c1[nH]c(/C=C/c2ccc([N+](=O)[O-])cc2)c([N+](=O)[O-])c(=O)[nH]1,46µM,n,n,n,n,n,n,n,32µM
COc1ccccc1N(C(=O)c1snc(C(N)=O)c1N)C(C(=O)NC1CCCCC1)c1cccc(OC)c1OC (configuration not stated),u,n,n,n,n,n,n,n,u
O=C(COc1ccccc1-c1ccccc1)NCCN1C(=O)S/C(=C\c2cccnc2)C1=O,46µM,n,n,n,n,n,n,n,28µM
Cc1nc([N+](=O)[O-])c(Br)n1CC(=O)c1ccc2ccccc2c1,u,n,n,n,n,n,n,u,28µM

# Source: PubChem (National Center for Advancing Translational Sciences (NCATS))
